Laboratory results from the supplement of paper PMC12350171.
Where a name gives a salt, the structure may show the parent alone. A number with no mark means an inactive call.

Tests used:
Conditions in all cases: 20 µM
[1] = tested on: P. vulgatus RND KO; assay: growth AUC normalised to DMSO control (median) (fraction of control); higher = less growth inhibition, active = hit call of the paper
In short: (§1)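 Each strain went through two overnight passages under anaerobic conditions before growth in mGAM in 96-well plates, starting at OD578 0.01, with each compound from the approved-drug library at 20 μM and 1% DMSO. Inside an anaerobic incubator, OD578 was recorded every hour for 24 h. Growth curves were cut off at entry into stationary phase, and the area under the curve was calculated by the trapezoidal rule and normalised to vehicle wells on the same plate. Reported values are medians of three biological replicates.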

[2] = tested on: P. vulgatus WT; assay: as above
In short: as §1

[3] = tested on: S. enterica typhimurium WT; assay: as above
In short: as §1

[4] = tested on: S. enterica typhimurium tolC KO; assay: as above
In short: as §1

[5] = tested on: Haemophilus parainfluenzae; assay: growth AUC normalised to DMSO control (fraction of control); higher = less growth inhibition, active = hit call of the paper
In short: (§2)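 For the AUC endpoint, growth curves were integrated by the trapezoidal rule up to the exponential-to-stationary transition and normalised to DMSO controls on the same plate. The curves came from OD578 readings taken hourly for 24 h, in three biological replicates. Pathogens had been passaged anaerobically twice and inoculated at an OD578 of 0.01 into pre-reduced mGAM plates carrying 20 μM compound and 1% DMSO, sealed with breathable membranes. Medium for Haemophilus parainfluenzae also contained hemin and NAD.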

[6] = tested on: Salmonella enterica typhimurium; assay: as above
In short: as §2

[7] = tested on: Shigella flexneri; assay: as above
In short: as §2

[8] = tested on: Vibrio cholerae; assay: as above
In short: as §2

[9] = tested on: Yersinia pseudotuberculosis; assay: as above
In short: as §2
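For growth AUC normalised to DMSO control (median) in this document: active when median AUC fell below 0.1.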

| SMILES | growth AUC normalised to DMSO control [1] | growth AUC normalised to DMSO control [2] | growth AUC normalised to DMSO control [3] | growth AUC normalised to DMSO control [4] | growth AUC normalised to DMSO control [5] | growth AUC normalised to DMSO control [6] | growth AUC normalised to DMSO control [7] | growth AUC normalised to DMSO control [8] | growth AUC normalised to DMSO control [9] |
| --- | --- | --- | --- | --- | --- | --- | --- | --- | --- |
| CN1C(=O)COc2c(C(=O)NC3CN4CCC3CC4)cc(Cl)cc21 (centres undefined) [Azasetron hydrochloride] | 1.02 | 1.04 | 1.01 | 1.01 |  |  |  |  |  |
| NCCc1c[nH]c2ccc(O)cc12 [Serotonin hydrochloride] | 1.04 | 1.08 | 1 | 0.998 | 1.07 | 0.983 | 1.02 | 1.06 | 0.981 |
| CN1[C@@H]2CC[C@H]1C[C@@H](OC(=O)C(CO)c1ccccc1)C2 (some centres undefined) [Atropine sulfate monohydrate] | 1.04 | 1.07 | 1.01 | 0.987 | 1.06 | 1.01 | 1.06 | 1.03 | 1 |
| Oc1ccc(Cl)cc1Cc1cc(Cl)ccc1O [Dichlorophen] | 0.641 | 0.442 | 0.915 | 0.00799 (active) |  |  |  |  |  |
| C[N+]1(C)[C@@H]2CC[C@H]1C[C@@H](OC(=O)C(CO)c1ccccc1)C2 (some centres undefined) [Methylatropine nitrate] | 1.02 | 1.04 | 0.999 | 1.02 | 1.05 | 1.01 | 1.03 | 1.02 | 1 |
| NCC(CC(=O)O)c1ccc(Cl)cc1 (centres undefined) [Baclofen] | 1.02 | 1.07 | 1.02 | 0.999 | 1.04 | 1.01 | 1.01 | 1.01 | 0.992 |
| C[C@]12C/C(=C/O)C(=O)C[C@@H]1CC[C@@H]1[C@@H]2CC[C@@]2(C)[C@H]1CC[C@]2(C)O [Oxymetholone] | 0.918 | 1 | 1.01 | 0.956 |  |  |  |  |  |
| CC(C)=CC1C(C(=O)OCc2cccc(Oc3ccccc3)c2)C1(C)C (centres undefined) [Phenothrin] | 1.01 | 1.01 | 0.998 | 1.01 |  |  |  |  |  |
| C=C[C@H]1CN2CC[C@H]1C[C@H]2[C@H](OC(=O)OCC)c1ccnc2ccc(OC)cc12 [Quinine ethyl carbonate] | 1.01 | 1 | 0.996 | 0.969 |  |  |  |  |  |
| CCC1(C2=NCCN2)Cc2ccccc2O1 (centres undefined) [Efaroxan hydrochloride] | 1.02 | 1.03 | 0.997 | 0.999 |  |  |  |  |  |
| CC(C)(C)NCC(O)c1ccccc1Cl (centres undefined) [Tulobuterol Hydrochloride] | 1.01 | 1 | 0.995 | 0.989 |  |  |  |  |  |
| N#Cc1nn(-c2c(Cl)cc(C(F)(F)F)cc2Cl)c(N)c1[S+]([O-])C(F)(F)F (centres undefined) [Fipronil] | 0.985 | 0.906 | 1.01 | 0.903 |  |  |  |  |  |
| COc1ccc(C(CN(C)C)C2(O)CCCCC2)cc1 (centres undefined) [Venlafaxine] | 0.997 | 0.999 | 0.997 | 1 | 1.33 | 0.98 | 0.957 | 0.984 | 1.08 |
| CCC(COC(=O)c1cc(OC)c(OC)c(OC)c1)(c1ccccc1)N(C)C (centres undefined) [Trimebutine] | 1 | 1.01 | 1 | 0.936 |  |  |  |  |  |
| O=C(CCCN1CCC2(CC1)C(=O)NCN2c1ccccc1)c1ccc(F)cc1 [Spiperone] | 0.98 | 0.988 | 0.995 | 0.979 | 0.953 | 0.978 | 0.978 | 0.917 | 0.985 |
| CC(=O)NC1CCSC1=O (centres undefined) [Citiolone] | 1.03 | 1.04 | 1 | 1.01 | 1.03 | 1.01 | 1 | 1.03 | 0.985 |
| CC[C@@H](C(=O)[C@@H](C)[C@@H](O)[C@H](C)[C@@H]1O[C@@H]([C@@H](CC)C(=O)O)CC[C@@H]1C)[C@H]1O[C@]2(C=C[C@@H](O)[C@]3(CC[C@@](C)([C@H]4CC[C@](O)(CC)[C@H](C)O4)O3)O2)[C@H](C)C[C@@H]1C [Salinomycin sodium] | 0.00978 (active) | 0.00987 (active) | 1.01 | 0.781 |  |  |  |  |  |
| c1ccc2c(c1)Nc1ccccc1S2 [Phenothiazine] | 1.01 | 1.01 | 0.972 | 0.945 |  |  |  |  |  |
| CCC1(c2cccc(O)c2)CCCCN(C)C1 (centres undefined) [Meptazinol hydrochloride] | 0.993 | 0.982 | 0.998 | 1 | 0.961 | 0.983 | 0.948 | 0.974 | 0.994 |
| O=C(O[C@H]1C[N+]2(CCCOc3ccccc3)CCC1CC2)C(O)(c1cccs1)c1cccs1 [Aclidinium bromide] | 1 | 1 | 1.01 | 1 |  |  |  |  |  |
| NC(=O)CN1CC(O)CC1=O (centres undefined) [Oxiracetam] | 1.02 | 1.03 | 1 | 0.955 |  |  |  |  |  |
| Cc1cccc(C)c1NC(=O)CN1CCCC1=O [Nefiracetam] | 1.01 | 1.01 | 1 | 1 |  |  |  |  |  |
| CCC(=O)O[C@@](Cc1ccccc1)(c1ccccc1)[C@@H](C)CN(C)C [Levopropoxyphene napsylate] | 1.03 | 1.05 | 1 | 0.995 | 1 | 0.999 | 1.04 | 1 | 1.02 |
| CCN(CC)CCOC(=O)C(O)(c1ccccc1)c1ccccc1 [Benactyzine hydrochloride] | 0.979 | 0.997 | 1.01 | 1 |  |  |  |  |  |
| C[C@]12CC[C@@H]3c4ccc(OC(=O)N(CCCl)CCCl)cc4CC[C@H]3[C@@H]1CC[C@@H]2O [Estramustine] | 0.982 | 0.984 | 1 | 0.968 |  |  |  |  |  |
| NC(=O)OCCCc1ccccc1 [Phenprobamate] | 1.01 | 1.02 | 0.989 | 0.991 |  |  |  |  |  |
| Nc1nc(N)nc(NC2CC2)n1 [Cyromazine] | 0.998 | 1.01 | 1 | 0.988 |  |  |  |  |  |
| NCC(O)c1ccc(O)cc1 (centres undefined) [Octopamine hydrochloride] | 1.02 | 1.03 | 1 | 1.03 | 1.03 | 1 | 0.999 | 1.01 | 1.02 |
| C[C@]12C=CC(=O)C=C1CC[C@@H]1[C@@H]2CC[C@@]2(C)[C@H]1CC[C@]2(C)O [Methandrostenolone] | 0.996 | 0.998 | 1.01 | 0.982 |  |  |  |  |  |
| CC(N)C(O)c1ccccc1 (centres undefined) [Phenylpropanolamine hydrochloride] | 1.03 | 1.02 | 1.01 | 1.01 | 1.07 |  | 1.03 | 1.01 | 0.972 |
